We go through twelve compounds from PubChem BioAssay (NCI).

Molecules are shown by their SMILES. “And” between values parts separate entries of the source, which are not always exact repeats. Equal values may be shown once. Compounds without any hit were thinned out: in the full panel of roughly 83,000, 20% have a hit.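 Values shown are percent growth following 48 h exposure of cells in 96-well plates to a single concentration of compound; below 10 was considered active.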 A number with no mark means an inactive call. The source made the active and inactive calls.

Some test systems named below: NCI-H23 lung; NCI-H226 lung; NCI-H322M lung; HOP-62 NSCLC; NCI-H460 lung; HOP-92 NSCLC; NCI-H522 lung; A549/ATCC NSCLC; 786-0 renal; COLO 205 colon.
Common to all, as to experiment: NCI-60 one-dose screen, 48 h (100 = growth as untreated, 0 = no growth, -100 = all killed)
Conditions in all cases: 10 µM unless noted

On to `Fc1ccc(NC(c2ccc(F)cc2)C2CCN(CCCCc3ccccc3)CC2)cc1` (stereo not given), for which the growth is 43.7% in the test with NCI-H23 lung; 74.4% in the test with NCI-H226 lung; 60.9% in the test on NCI-H322M lung; 71.4% in the test on HOP-62 NSCLC; 1.45% (active) with NCI-H460 lung; 29.1% with HOP-92 NSCLC. The growth is 53.6% in the test on NCI-H522 lung, 52.3% in the test with A549/ATCC NSCLC, 35.8% with 786-0 renal and -56.5% (active) in the test on COLO 205 colon.
With `O=C(CN1C(=O)S/C(=C\C(Cl)=C\c2ccccc2)C1=O)NCCCn1ccnc1`, the growth was 24% in the test with NCI-H23 lung; 41.9% in the test with NCI-H226 lung; 90.8% in the test on NCI-H322M lung; 84.9% in the test with HOP-62 NSCLC; 68.5% with NCI-H460 lung; 52.5% with HOP-92 NSCLC. Further, the growth with NCI-H522 lung is -3.5% (active); in the test on A549/ATCC NSCLC it was 85.2%; in the test on 786-0 renal, 9.43% (active); with COLO 205 colon it was 4.93% (active).
Turning to `COc1cc(/C=C(/c2ccccc2)[N+](=O)[O-])c(OC)c2c1OCO2`, the growth in the test on NCI-H23 lung is -34.7% (active); with NCI-H226 lung, 24.8%; in the test with NCI-H322M lung, 3.33% (active); in the test on HOP-62 NSCLC it was -19.6% (active); in the test with NCI-H460 lung it was -16.1% (active); in the test on HOP-92 NSCLC, -49.2% (active). The growth in the test on NCI-H522 lung is -62.8% (active); with A549/ATCC NSCLC, 5.75% (active); in the test with 786-0 renal, -98% (active); in the test on COLO 205 colon, -53.1% (active).
Regarding `CC(=O)c1nn(-c2ccccc2)/c(=N/N=Cc2cn(-c3ccccc3)nc2-c2cc3ccccc3oc2=O)s1`, the growth in the test with NCI-H23 lung is 109%; with NCI-H226 lung, 105%; in the test with NCI-H322M lung, 93.2%; with HOP-62 NSCLC it was 101%; in the test on NCI-H460 lung it was 117%; in the test on HOP-92 NSCLC, 94.7%. In addition, the growth in the test with NCI-H522 lung was 95.6%; in the test with A549/ATCC NSCLC, 102%; in the test with 786-0 renal, 105%; in the test with COLO 205 colon, 117%.
For the compound `COc1ccc(-c2[nH]c3ccccc3c2-c2ccc(OC)cc2)cc1`, the growth with NCI-H23 lung is 53%; with NCI-H226 lung, 112%; with NCI-H322M lung, 84.2%; in the test on HOP-62 NSCLC, 51.9%; in the test with NCI-H460 lung, 43.2%; in the test with HOP-92 NSCLC it was 42.6%. Also, the growth is 55.6% with NCI-H522 lung, 75.7% with A549/ATCC NSCLC, 51.7% with 786-0 renal and 75.3% with COLO 205 colon.
Take `CCCCCC#CC1OC23CCCCC2C(C#N)(C(=N)O3)C1(C#N)C#N` (stereo not given): the growth was 101% in the test with NCI-H23 lung; 97.4% in the test with NCI-H226 lung; 98.3% in the test on NCI-H322M lung; 98.8% with HOP-62 NSCLC; 99.8% in the test with NCI-H460 lung; 90.4% in the test on HOP-92 NSCLC. Further, the growth in the test on NCI-H522 lung was 77.5%; in the test on A549/ATCC NSCLC, 75.6%; in the test with 786-0 renal, 91.4%; with COLO 205 colon, 117%.
On to `CCCCCCCCN(CCCCCCCC)CC(O)c1cc(Cl)ccc1OC` (stereo not given), for which the growth in the test with NCI-H23 lung was 56%; in the test with NCI-H226 lung it was 62%; in the test on NCI-H322M lung, 94.7%; with HOP-62 NSCLC, 80.8%; with NCI-H460 lung, 62.6%; in the test on HOP-92 NSCLC it was 66%. Further, the growth with NCI-H522 lung was 68%; with A549/ATCC NSCLC, 83.9%; in the test on 786-0 renal, 72.7%; with COLO 205 colon it was 55.5%.
In the case of `COc1cc(/C=N/NC(=O)CCN2c3ccccc3Sc3ccccc32)cc(OC)c1OC`, the growth is 71.8% with NCI-H23 lung; 79.3% in the test with NCI-H226 lung; 83.2% in the test with NCI-H322M lung; 101% in the test on HOP-62 NSCLC; 95.8% with NCI-H460 lung; 61.5% with HOP-92 NSCLC. In addition, the growth in the test with NCI-H522 lung is 70.3%; with A549/ATCC NSCLC, 79%; in the test on 786-0 renal it was 96.8%; in the test with COLO 205 colon it was 105%.
For the compound `COc1ccc(Nc2nn3c(SCC(=O)c4ccc(C)cc4)nnc3s2)cc1`, the growth was 91.1% in the test on NCI-H23 lung; 84.8% in the test on NCI-H226 lung; 86.2% with NCI-H322M lung; 90.8% in the test on HOP-62 NSCLC; 97.9% with NCI-H460 lung; 83.4% in the test on HOP-92 NSCLC. Besides, the growth is 80.6% in the test on NCI-H522 lung, 96.6% with A549/ATCC NSCLC, 93.5% in the test on 786-0 renal and 91.8% with COLO 205 colon.
For the compound `c1ccc(-c2cc(-c3cc(-c4ccccc4)on3)no2)cc1`, the growth is 74.9% in the test on NCI-H23 lung; 98.8% in the test with NCI-H226 lung; 89.9% with NCI-H322M lung; 107% with HOP-62 NSCLC; 45% in the test on NCI-H460 lung; 86.1% in the test on HOP-92 NSCLC. In addition, the growth in the test with NCI-H522 lung was 62.2%; with A549/ATCC NSCLC it was 78.9%; with 786-0 renal it was 106%; with COLO 205 colon, 94.2%.
Turning to `CCCCCCCCCCCCC[C@H](O)C[C@H](O)[C@H](C)N`, the growth is 99.2% [1.25 µM] with NCI-H23 lung; 126% [1.25 µM] with NCI-H226 lung; 102% [1.25 µM] in the test with NCI-H322M lung; 116% [1.25 µM] with HOP-62 NSCLC; 103% [1.25 µM] with NCI-H460 lung; 56.7% [1.25 µM] with HOP-92 NSCLC. Moreover, the growth is 119% [1.25 µM] with NCI-H522 lung, 89.3% [1.25 µM] with A549/ATCC NSCLC, 85.9% [1.25 µM] with 786-0 renal and 92.2% [1.25 µM] in the test with COLO 205 colon.
For the compound `CC12CCC(C(=O)CC1=O)C2(C)C` (stereo not given), the growth in the test on NCI-H23 lung is 108% and 97.9%; in the test on NCI-H226 lung, 95.8%; with NCI-H322M lung, 112% and 97.3%; in the test with HOP-62 NSCLC it was 110%; in the test with NCI-H460 lung, 104% and 114%; in the test with HOP-92 NSCLC it was 102% and 94.9%. In addition, the growth is 103% and 153% in the test with NCI-H522 lung; 101% and 103% with A549/ATCC NSCLC; 104% and 96.6% in the test with 786-0 renal; 114% and 110% in the test on COLO 205 colon.
